{"source": "PubChem BioAssay (NCI)", "note": "Compounds without any hit were thinned out: in the full panel of roughly 83,000, 20% have a hit.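 Cell lines were cultured in 96-well plates, exposed to a single compound concentration, and assessed for percent growth 48 hours later.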 Unmarked numbers belong to inactive results. Active and inactive are the calls of the source.", "data": [{"tested_on": "HCT-116 colon", "experiment": "NCI-60 one-dose screen, 48 h (100 = growth as untreated, 0 = no growth, -100 = all killed)", "conditions": "10 µM unless noted", "experimental": "Growth inhibition of the HCT-116 human tumor cell line is measured as a screen for anti-cancer activity. Cells are grown in 96 well plates and exposed to the test compound for 48 hours. Compounds are tested at a single concentration, which is 10^-5 M for most compounds. The reported endpoint is percent growth (GI% or GIPRCNT), where numbers from 0 - 100% represent growth inhibition, and numbers from -100% - 0 represent cell death. For example, a value of 40 represents 60% growth inhibition. A value of 0 means no net growth occurred over the course of the experiment. A value of -40 indicates 40% of cells at the beginning of the experiment died by the end of the experiment. A value of -100 means all cells are dead at the end of the experiment.\nNCI-60 Human Tumor Cell Lines Screen was performed using the standard one-dose NCI protocol, which is described in more detail at https://dtp.cancer.gov/discovery_development/nci-60/default.htm.\nCompounds with GIPRCNT values below 10 were considered active. Activity score was based on GIPRCNT using the following formula: […]\nScore is 0 for GIPRCNT values of 100 or above, 50 for GIPRCNT values of 0, and 100 for GIPRCNT values of -100.", "values": [{"smiles": "Cn1c2ccccc2c2c3c(c4c5ccccc5[nH]c4c21)C(=O)N(N)C3=O", "growth": "40.7%"}, {"smiles": "ClC1=C2NC=NC2n2c(nnc2-c2ccc(Cl)cc2)N1", "note": "(stereo not given)", "growth": "98.5%"}, {"smiles": "Cc1ccc2cnc(N)c(C#Cc3cncc(C(=O)Nc4ccc(CN5CCN(C)CC5)c(C(F)(F)F)c4)c3)c2c1", "growth": "-36.1% (active)"}, {"smiles": "COc1cccc(-c2cn3c(ccc4ccccc43)n2)c1", "growth": "40.6%"}, {"smiles": "CN1CCN(Cc2ccc(NC(=O)c3[nH]ncc3Nc3ccnc4ccsc34)cc2)CC1", "growth": "10.1%"}, {"smiles": "CCN(CC)CCC(=O)Nc1ccc(Cn2nnc3c2C(=O)c2nnn(Cc4ccc(NC(=O)CCN(CC)CC)cc4)c2C3=O)cc1", "growth": "-87.9% (active)"}, {"smiles": "CC(=O)OCC(=O)C1CCC=CC1OC(C)=O", "note": "(stereo not given)", "growth": "100%"}, {"smiles": "CC[C@H](Nc1nc(N)nc(C)c1C#N)c1nc2cccc(NCc3ccc(C(=O)NO)cc3)c2c(=O)n1-c1ccccc1", "growth": "-50.5% (active)"}, {"smiles": "CCN(CC)CCCNc1cccc2c(SCc3ccccc3)ccnc12", "growth": "75%"}, {"smiles": "C[C@H](CCC(=O)O)[C@H]1CC[C@H]2[C@@H]3CC[C@@H]4/C(=C\\c5ccco5)C(=O)/C(=C\\c5ccco5)C[C@]4(C)[C@H]3CC[C@]12C", "growth": "21.8%"}, {"smiles": "Cc1cc2cc3cc(C)c(N(C)C)cc3[n+](C)c2cc1N(C)C", "growth": "12.6%"}, {"smiles": "N=c1c2ccccc2nc2n1CCCCC2", "growth": "109%"}, {"smiles": "Cc1cc(Nc2nc(N3CCOCC3)nc3ccccc23)n[nH]1", "growth": "40.1%"}, {"smiles": "O=[N+]([O-])c1cccc(C2CC(c3ccccc3)=Nc3ccccc3S2)c1", "note": "(stereo not given)", "growth": "47.9%"}, {"smiles": "CS(=O)(=O)c1ccc(-c2cnc3ccc(-c4cccc(S(C)(=O)=O)c4)nn23)cc1", "growth": "34%"}, {"smiles": "COc1cc2nc3cc([N+](=O)[O-])ccc3c(NCCCNCC(C)(C)O)c2cc1OC", "growth": "-46% (active)"}, {"smiles": "Cc1nc2sc(C(=O)Nc3cccc4c3OCCO4)c(N)c2cc1C(C)O", "note": "(stereo not given)", "growth": "31.3%"}, {"smiles": "Cc1cc(N/N=C/c2nc(-c3ccc(Cl)cc3)oc2C)c2cc(Br)ccc2n1", "growth": "4.35% (active)"}, {"smiles": "COc1ccc(CN2C(=O)/C(=C\\c3cc(OC)c(OC)c(OC)c3)c3cc(OC)ccc32)cc1", "growth": "-79.6% (active)"}, {"smiles": "OCC1C2C=CC(C2)C1CO", "note": "(stereo not given)", "growth": "96.7%"}, {"smiles": "Oc1ccc2c(=S)cc(-c3ccc(Br)cc3)oc2c1O", "growth": "-22% (active)"}, {"smiles": "COc1cc(C2C(C(=O)c3cccs3)=C(O)C(=O)N2CCN2CCOCC2)cc(OC)c1OC", "note": "(stereo not given)", "growth": "101%"}, {"smiles": "COC(=O)C12C3C(=O)N(c4ccc(OC)cc4)C(=O)C3C(c3cn(-c4ccccc4)nc3C)N1[C@H](c1cn(-c3ccccc3)nc1C)[C@@H]1C(=O)N(c3ccc(OC)cc3)C(=O)[C@@H]12", "note": "(stereo not given in full)", "growth": "104%"}, {"smiles": "COc1ccc(CCN2CCCn3c2nc2ccccc2c3=O)cc1", "growth": "14.3%"}, {"smiles": "O=[N+]([O-])c1c(F)cccc1Nc1cccc(F)c1", "growth": "99.5%"}, {"smiles": "O=C1C(Cl)=C(Cl)C(=O)c2c1nc1n2CCCC1", "growth": "84.1%"}, {"smiles": "O=C1/C(=C/c2ccc(Cl)cc2Cl)CN(S(=O)(=O)c2ccccc2)C/C1=C\\c1ccc(Cl)cc1Cl", "growth": "-84% (active)"}, {"smiles": "COc1ccc(/C=C2\\N=C3SC=C(N)N3C2=O)cc1", "growth": "-6.91% (active)"}, {"smiles": "O=C1OC2C(I)C3CC2C1C3c1ccccc1", "note": "(stereo not given)", "growth": "96.8%"}, {"smiles": "O=C(NCc1cccc(C(F)(F)F)c1)[C@H](CCC(=O)N1CCN(C2CCCCC2)CC1)N1C(=O)[C@@H](N2C(=O)OC[C@@H]2c2ccccc2)[C@H]1/C(Cl)=C/c1ccccc1", "growth": "34.3%"}, {"smiles": "Cc1ccc(S(=O)(=O)n2cc(-c3csc(-c4cn(C)c5ncccc45)n3)c3ccccc32)cc1", "growth": "36%"}, {"smiles": "O=c1c2c3c(sc2n2c(CCl)nnc2n1Cc1ccccc1)CCCC3", "growth": "-56.2% (active)"}, {"smiles": "C=C(C[n+]1ccccc1)[C@@H]1CC[C@]2(C(=O)OC)CC[C@]3(C)[C@H](CC[C@@H]4[C@@]5(C)CC[C@H](O)C(C)(C)[C@@H]5CC[C@]43C)[C@@H]12", "growth": "97%"}, {"smiles": "CS(CCCCN=C=S)=NC(=O)c1c(F)c(F)c(F)c(F)c1F", "note": "(stereo not given)", "growth": "54%"}, {"smiles": "COc1ccc(-n2cc(-c3ccccc3)c3c(SCC(=O)N/N=C/c4ccc([N+](=O)[O-])cc4)ncnc32)cc1", "growth": "105%"}, {"smiles": "CC1=N/C(=C\\c2cccc(Br)c2)C(=O)O1", "growth": "103%"}, {"smiles": "O=C(Nc1cccc2[nH]c(C(F)(F)F)nc12)c1ccc(Br)cc1F", "growth": "22.7%"}, {"smiles": "Cc1ccc2c(c1)n([O-])c1cc(Cl)ccc1[n+]2=O", "growth": "84.2%"}, {"smiles": "COc1ncc(-c2ccc3ncnc(Nc4cccc(Cl)c4)c3c2)cc1NS(C)(=O)=O", "growth": "47%"}, {"smiles": "CC(C)[C@H]1COC(=O)N1[C@@H]1C(=O)N([C@@H](CCC(=O)N2CCN(C3CCCC3)CC2)C(=O)N[C@@H]2CCCc3ccccc32)[C@@H]1/C=C/c1cccc(Br)c1", "growth": "14.3%"}]}]}
